Most compounds without a hit are left out; they make up all but 3.1% or so of the library.
MITF TRPM1 inh – inhibitors of MITF-dependent TRPM1 promoter reporter, primary screen, cell-based, SK-MEL-5, single point, luciferase | SK-MEL-5 TRPM1 promoter luciferase, 24 h | inhibition, % at 12.5 µM | 330,000 tested, 0.83% active | AID 488899, 2010;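 active means mean inhibition across replicates of 60% or more, whatever share of single replicates reaches that level; inconclusive means some that reach 60%, reason not given; inactive means mean inhibition across replicates below 60%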
CF NFkB inh – inhibitors of PAF-induced NF-kB signaling, primary screen, cell-based, GFP fluorescence, uHTS; inhibition, % at 5 µM; KKLEB NF-kB-GFP reporter, GFP fluorescence overnight; 360,000 tested, 0.86% active;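 active means at least 50% inhibition at 5 µM, scaled per plate between neutral and stimulator controls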;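 further: PAF is a Pseudomonas aeruginosa culture filtrate used as stimulus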
KKLEB tox – cytotoxicity in KKLEB CF airway cells, primary screen, cytotoxicity control for CF NF-kB inhibitor project, cell-based, uHTS, fluorescence assay plates; KKLEB CF airway cells viability, ATPlite luminescence, overnight; stronger effect = lower value; cells stimulated with P. aeruginosa culture filtrate; activity change (cytotoxicity), % at 5 µM; 360,000 tested, 0.36% active;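 active means corrected activity change at or below -50% at 5 µM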
Peg3 promoter – Peg3 promoter-driven luciferase inhibitors, primary screen, cell-based, HeLa, luciferase luminescence; inhibition, % at 20 µM; AID 588405, 2011; 360,000 tested, 1.7% active; HeLa PEG-Prom luciferase reporter, overnight;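 active means inhibition of at least 50% at 20 µM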
ABHD5-PLIN5 inh – ABHD5-PLIN5 interaction inhibitors, primary screen, cell lysate, split luciferase complementation, luminescence; 360,000 tested, 0.78% active; Split G. princeps luciferase complementation, 4 h; AID 602281, 2012; inhibition, % at 4 µM;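 active means inhibition above the mean inhibition across every tested compound plus 3 SD, cut at about 22% in these data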
Target sequence (Q00G26 whole entry, looked up): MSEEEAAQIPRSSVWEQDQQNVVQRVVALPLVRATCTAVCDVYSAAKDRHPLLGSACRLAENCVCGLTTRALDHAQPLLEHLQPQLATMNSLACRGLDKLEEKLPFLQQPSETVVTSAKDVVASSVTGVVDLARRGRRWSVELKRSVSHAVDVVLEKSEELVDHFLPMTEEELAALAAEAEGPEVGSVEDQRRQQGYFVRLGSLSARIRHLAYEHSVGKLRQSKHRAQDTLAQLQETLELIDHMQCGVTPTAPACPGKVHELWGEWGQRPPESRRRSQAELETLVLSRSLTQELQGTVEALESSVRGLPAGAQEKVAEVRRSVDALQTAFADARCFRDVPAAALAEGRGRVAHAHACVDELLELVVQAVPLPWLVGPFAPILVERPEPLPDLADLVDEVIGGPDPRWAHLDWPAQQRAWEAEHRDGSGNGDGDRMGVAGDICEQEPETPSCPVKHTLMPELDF
Target sequence (Q8WTS1 whole entry, looked up): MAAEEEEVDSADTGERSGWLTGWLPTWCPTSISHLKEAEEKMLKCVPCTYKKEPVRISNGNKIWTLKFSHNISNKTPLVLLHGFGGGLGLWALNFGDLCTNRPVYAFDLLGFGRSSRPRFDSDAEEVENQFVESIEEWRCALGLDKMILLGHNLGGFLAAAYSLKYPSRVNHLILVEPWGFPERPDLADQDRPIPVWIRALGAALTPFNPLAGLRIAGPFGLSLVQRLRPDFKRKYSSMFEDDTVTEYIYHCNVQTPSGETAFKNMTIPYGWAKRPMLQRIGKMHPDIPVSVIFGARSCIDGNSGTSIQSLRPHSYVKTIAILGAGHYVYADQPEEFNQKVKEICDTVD
HIF-2a block – HIF-2a reporter inhibitors, primary screen, luminescence, 786-0 RCC cells. 786-0 RCC cells HIF-2a reporter, luciferase luminescence, overnight. inhibition, % at 18.8 µM. 360,000 tested, 0.72% active;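 active means inhibition of the luminescence signal of 40% or more relative to plate controls, in a single-dose primary screen at 18.75 µM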
Mdm2 MdmX conf – retested Mdm2-MdmX interaction blockers, confirmation, cell-based, luminescence, single concentration, set 2. shares compounds with HIF-2a block. inhibition, % at 8 µM. 740 tested, 99% active. SaOS-2 split-luciferase Mdm2/MdmX complementation;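 active means mean inhibition of the luminescence signal across two replicates at or above 26 percent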
HIF-2a conf – HIF-2a reporter inhibitor retest, confirmation, luminescence, 786-0 RCC cells | shares compounds with HIF-2a block | HIF-2a luciferase reporter luminescence, overnight | inhibition, % at 18.8 µM | 1,800 tested, 56% active;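 active means mean inhibition across four replicates of at least 40 percent at the single tested concentration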
HIF-1a counter – HIF-1a luciferase reporter signal reduction – MiaPaCa-2 cells, single concentration, counter-screen for HIF-2a inhibitor project, confirmation. MiaPaCa-2 HIF-1a luciferase reporter, desferoxamine, overnight. inhibition, % at 18.8 µM. shares compounds with HIF-2a block. 1,800 tested, 72% active;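 active means mean inhibition of the reporter signal across four replicates at the single tested dose of 50% or more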
A number is an active result; 0 = inactive; ? = inconclusive; - = no result shown; ! = a repeat was not active.

SMILES	MITF TRPM1 inh	CF NFkB inh	KKLEB tox	Peg3 promoter	ABHD5-PLIN5 inh	HIF-2a block	HIF-2a conf	HIF-1a counter	others
COc1ccc(OC)c(/C=C/C(=O)c2ccc3c(c2)OCCO3)c1	0	0	0	0	0	0	-	-
COc1ccc(Cn2c(SCc3ccc(C)cc3)nc3cc(OC)c(OC)cc3c2=N)cc1Cl	105	96	-94	99	0	91	60	105	Mdm2 MdmX conf=103
CCC(=O)OCCNc1cc(Sc2nccn2C)c2nonc2c1[N+](=O)[O-]	92	89	-78	105	0	91	80	105
Cc1cc(C)n(-c2ncc(C#N)cn2)n1	0	0	0	0	0	49	0	0
COC(=O)c1ccc(/C=C2/SC(=S)N(CCCC(=O)Nc3ccccn3)C2=O)cc1	0	0	0	0	0	0	-	-
CCOc1ccc(S(=O)(=O)N2CCCCC2)cc1NC(=O)CSCc1c(C)noc1C	0	0	0	0	0	0	-	-
CCc1ccc(C(=O)Cn2ncc(Cl)c(Cl)c2=O)cc1	0	84	-68	0	0	96	0	104	Mdm2 MdmX conf=103
O=C(CCCc1nc(-c2ccccc2Cl)no1)NC1CCCC1	76	0	0	0	0	88	96	64
COc1ccc(Br)cc1[C@H]1[C@H]2C=CC[C@@H](C)[C@@H]2C(=O)N1Cc1ccccc1	0	0	0	0	0	44	0	0
CCOc1ccc(C(=O)/C=C/c2cc(OC)c(OC)c(OC)c2)cc1	0	0	0	62.2	0	65.9	52.6	103.3
O=C(NCc1ccc2c(c1)OCO2)c1ccccc1Cl	0	0	0	0	0	0	-	-
CCC1(C(=O)OC)CCc2c(cc(OC)c3ccccc23)C1=O (stereo not given)	0	0	0	0	0	55	0	0
CSc1nc(N)c(C(=O)NC2CCCCC2)s1	0	0	0	0	0	0	-	-
N#Cc1cnn(-c2ccc([N+](=O)[O-])cc2[N+](=O)[O-])c1N	-	0	0	0	0	0	-	-
CCOc1ccccc1N1C(=O)CN(Cc2ccc(OC)c(OC)c2)C1=S	0	0	0	0	0	0	-	-
OCC1(Cc2ccccc2)CCN(Cc2cnn(-c3ccccc3F)c2)CC1	0	0	0	0	0	0	-	-
CC(C)=CCOc1ccc([C@@H]2COc3c(ccc4c3C=CC(C)(C)O4)C2)c(O)c1	0	0	0	0	0	61.1	0	100.5
CC1CCCC(C)N1C(=O)CSc1nnc(COc2ccccc2)n1-c1ccccc1 (stereo not given)	0	0	0	0	0	0	-	-
CC1(C)Cc2c(sc(NC(=O)C(=O)N3CCCCC3)c2C(N)=O)CO1	0	0	0	0	0	0	-	-
COc1ccc(CCN2CC(C(=O)N(C)CC(=O)Nc3ccc(F)c(F)c3F)CC2=O)cc1OC (stereo not given)	0	0	0	0	0	0	-	-
CCN(CC(=O)Nc1ccc(NC(C)=O)cc1)C(=O)/C=C/c1ccc(S(=O)(=O)N2CCCCCC2)cc1	0	0	0	0	0	42	0	0
COc1ccc(NS(=O)(=O)c2ccc(-c3cnc(C4CC4)o3)cc2)cc1OC	0	0	0	0	0	0	-	-
COc1cc2c(cc1OC)C(c1cc(Br)ccc1F)N(C(=O)CCl)CC2 (stereo not given)	98.4	105.3	-68.4	101.8	0	89.7	97.3	103.2	Mdm2 MdmX conf=103.2
Cc1ccc(S(=O)(=O)ON2C(=O)c3ccccc3C2=O)c(C)c1	0	0	0	60	0	72	59	0
C=C1CC(COc2cc(=O)oc3ccccc23)(c2ccccc2)OC1=O (stereo not given)	94.1	97.8	-104.3	105.5	0	90.1	57.1	106.0
SMILES	MITF TRPM1 inh	CF NFkB inh	KKLEB tox	Peg3 promoter	ABHD5-PLIN5 inh	HIF-2a block	HIF-2a conf	HIF-1a counter	others
COc1cc(NC(=O)c2cccs2)ccc1NC(=O)Cc1ccccc1	0	0	0	0	0	0	-	-
CC(/C=C/c1cccc([N+](=O)[O-])c1)=N\NC(=O)c1ccncc1	0	0	0	0	0	0	-	-
CCOc1ccc(OCc2ccc(C(=O)O)o2)cc1	0	0	0	0	0	42	0	0
O=C(/C=C\Nc1ccccn1)c1ccccc1	0	0	0	0	0	0	-	-
CC1CCC(C(C)C)C(OC(=O)Cn2c(-c3ccc(Br)cc3)[n+](C)c3ccccc32)C1 (stereo not given)	91	54	-57!	96!	0	0	-	-	Mdm2 MdmX conf=103
COc1ccc(Cn2c(SCc3cc(C)ccc3C)nc3cc(OC)c(OC)cc3c2=N)cc1	89	0	0	104	0	95	0	107	Mdm2 MdmX conf=103
O=C1N/C(=N/O)S/C1=C/c1cccc([N+](=O)[O-])c1	0	0	0	0	0	0	-	-
O=C1C=C(C#Cc2ccc(Oc3ccccc3)cc2)C[C@@H](c2ccc(F)cc2)C1	-	0	0	0	0	0	-	-
O=C(CN1C(=O)NC2(CCCC2)C1=O)N1CCCSC1=Nc1ccccc1	0	0	0	0	0	0	-	-
COc1ccc(CCNC(=O)C(=O)NCC2CCCN2S(=O)(=O)c2cccs2)cc1 (stereo not given)	0	0	0	0	0	0	-	-
CCc1ccc2nc(N(CCCN(C)C)C(=O)c3ccc(S(=O)(=O)N4CCc5ccccc5C4)cc3)sc2c1	0	66.6	-97.6	0	0	68.1	0	0
COc1ccccc1C1CC(c2cccs2)=NN1C(=O)CCC(=O)O (stereo not given)	0	0	0	0	0	0	-	-
Cc1ccc2c(c1)Oc1ccc(NC(=O)CCl)cc1C(=O)N2	91	87	-73	100	0	77	72	103	Mdm2 MdmX conf=103
CCOC(=O)C(C)(C)N(Cc1ccc(C)cc1)S(=O)(=O)c1ccc(Cl)c([N+](=O)[O-])c1	91	0	0	105	0	61	0	105
CN(C)c1ccc(/C=C2\CCC/C(=C\c3ccccc3)C2=O)cc1	0	0	0	0	0	0	-	-
CCc1cc(SC#N)cc(CC)c1NC(=O)CCl	0	0	0	0	0	49	0	0
CCOC(=O)c1cc(-c2csc(Nc3c(C)cc(C)cc3C)n2)on1	0	0	0	0	0	57.5	0	0
